In PubChem BioAssay (NCATS):
Inconclusive results are not listed. Activity calls are given as the source filed them. Unless noted, the call rests on the fitted dose curve; in most records, active means well fitted curve in the direction sought with a large enough effect; inconclusive means small, poorly fitted or top-dose-only effect, or another doubt; inactive means no such curve, though single readings can be large; an effect the other way counts as inactive or inconclusive.

How the values were obtained:
[1] = biological target: Cytochrome P450 2D6 (Homo sapiens) (UniProt P10635); assay: Cytochrome P450 family 2 subfamily D member 6 (CYP2D6) small molecule antagonists: luciferase biochemical (cell-free) qHTS assay (AID 1645840; active means well fitted curve in the direction sought with a large enough effect in the repeat runs; an effect the other way counts as inactive or inconclusive; further: nearly all actives have a fitted effect of over 55% in size); conditions: P450-Glo CYP2D6 enzyme, luciferin luminescence, 1 h; series mostly up to 57.4 µM
Cytochrome P450 2D6 (Homo sapiens), sequence (P10635 whole entry, looked up): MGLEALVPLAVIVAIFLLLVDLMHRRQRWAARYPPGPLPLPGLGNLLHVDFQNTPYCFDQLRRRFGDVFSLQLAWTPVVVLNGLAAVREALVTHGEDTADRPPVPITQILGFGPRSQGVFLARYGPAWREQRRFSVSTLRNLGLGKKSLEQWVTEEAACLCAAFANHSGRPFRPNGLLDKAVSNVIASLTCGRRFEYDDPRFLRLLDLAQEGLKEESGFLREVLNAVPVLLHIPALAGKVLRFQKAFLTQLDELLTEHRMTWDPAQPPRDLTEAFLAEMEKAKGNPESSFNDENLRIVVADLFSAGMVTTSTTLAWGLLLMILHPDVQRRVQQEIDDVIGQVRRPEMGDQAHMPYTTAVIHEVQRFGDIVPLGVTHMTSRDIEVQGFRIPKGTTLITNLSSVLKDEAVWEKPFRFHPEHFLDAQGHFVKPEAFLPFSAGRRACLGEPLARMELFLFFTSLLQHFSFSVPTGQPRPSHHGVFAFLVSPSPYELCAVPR
How it was run: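 P450-Glo CYP2D6 system: proluciferin substrate converted by enzyme to luciferin, read by luminescence proportional to activity. Enzyme-substrate mix with compound 10 min at room temperature, then NADPH regeneration 1 h before detection reagent.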

[2] = biological target: Cytochrome P450 2C9 (Homo sapiens) (UniProt P11712); assay: Cytochrome P450 family 2 subfamily C member 9 (CYP2C9) small molecule antagonists: luciferase biochemical (cell-free) qHTS assay (AID 1645842; active means well fitted curve in the direction sought with a large enough effect in the repeat runs; an effect the other way counts as inactive or inconclusive; further: nearly all actives have a fitted effect of over 55% in size); conditions: P450-Glo CYP2C9 enzyme assay, luciferin luminescence; series mostly up to 57.4 µM
Cytochrome P450 2C9 (Homo sapiens), sequence (P11712 whole entry, looked up): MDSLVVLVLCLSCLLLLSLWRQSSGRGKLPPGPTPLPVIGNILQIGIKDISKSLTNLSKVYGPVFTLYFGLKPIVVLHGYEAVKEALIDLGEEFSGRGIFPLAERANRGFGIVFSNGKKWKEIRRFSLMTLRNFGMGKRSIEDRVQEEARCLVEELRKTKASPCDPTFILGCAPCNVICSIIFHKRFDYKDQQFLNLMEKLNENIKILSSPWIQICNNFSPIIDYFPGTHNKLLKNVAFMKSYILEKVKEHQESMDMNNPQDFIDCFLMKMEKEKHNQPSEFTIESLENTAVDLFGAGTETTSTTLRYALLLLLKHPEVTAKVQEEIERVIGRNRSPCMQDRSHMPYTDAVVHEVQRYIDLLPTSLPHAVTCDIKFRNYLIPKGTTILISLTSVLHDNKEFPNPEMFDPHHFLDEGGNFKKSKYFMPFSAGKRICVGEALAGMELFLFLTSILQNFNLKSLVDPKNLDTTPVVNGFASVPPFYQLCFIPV
How it was run: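 P450-Glo CYP2C9 system: proluciferin substrate with enzyme in mix containing 0.4% BSA, 10 min at room temperature, then NADPH regeneration solution added and incubated 1 h at 37C. Detection reagent stopped reaction; luminescence read after 20 min as RLU.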

[3] = Primary qHTS for inhibitors of nuclear receptor binding SET domain protein 2 (NSD2) in an isogenic RCH-ACV NSD2 p.E1099K mutant (9B) (AID 1645876); conditions: RCH-ACV NSD2 E1099K (9B) viability, CellTiter-Glo, 72 h; series mostly up to 44.9 µM; further: nearly all actives have a fitted effect of over 70% in size
[4] = Primary qHTS for inhibitors of nuclear receptor binding SET domain protein 2 (NSD2) in an RCH-ACV wild type WT cells (2C) (AID 1645877); conditions: RCH-ACV (leukaemia line) NSD2 WT (2C) viability, CellTiter-Glo, 72 h; series mostly up to 44.9 µM; further: nearly all actives have a fitted effect of over 70% in size

Measured: Potency

O=[N+]([O-])c1cncn1CCN1CCOCC1
inactive: all assays above

CN1N=C(C(N)=O)CCC1=O
inactive: all assays above

O=[N+]([O-])c1nccn1CO[C@@H](CO)[C@H](O)CO
inactive: all assays above
